HEK293 tox = kills HEK 293 cells. HEK 293 viability, ATP luminescence (CellTiter-Glo), 48-72 h. Potency, µM (doses to about 115 µM), usual class: inhibitors. 94,000 tested, 6.6% active; further: nearly all actives have a fitted effect of over 60% in size
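250 HEK 293 cells/well; compound by pintool; incubated 48 or 72 hr at 37 degree Celsius; CellTiter-Glo added, 10 min RT, luminescence imaged.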
NIH3T3 tox = cytotoxic compounds in NIH 3T3 cells | NIH 3T3 viability, CellTiter-Glo ATP luminescence, 48-72 h | Potency, µM (highest dose often 96.7 µM), actives largely listed as inhibitors | AID 1345082 | 94,000 tested, 4.3% active; further: nearly all actives have a fitted effect of over 55% in size
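First NIH 3T3 cells are plated at 400 cells/well; next compound is pinned in; then plates incubate 48 or 72 hr at 37 °C; finally CellTiter-Glo is added and luminescence read after 10 min.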
FLuc inh = blocks purified firefly luciferase enzyme activity. P08659. 76,000 tested, 2.5% active. purified P. pyralis luciferase, luminescence, biochemical. Potency, µM (top dose mostly 115 µM), hits mostly inhibitors; further: nearly all actives have a fitted effect of over 65% in size
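Biochemical qHTS: compound (6-point titration) added to 10uM D-luciferin plus 10uM ATP in Tris acetate pH 7.5 buffer with Mg, Tween-20 and BSA, then purified enzyme at 10nM; light output imaged.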
NPR1 antag = blocks ANP-stimulated signaling of human Npr1 receptor; P16066; HEK293 hNpr1 GloSensor cGMP, ANP-stimulated luminescence; Potency, µM (series often up to 46.3 µM), actives largely listed as inhibitors; 76,000 tested, 1.6% active; AID 1347048; calls by dose curve; further: nearly all actives have a fitted effect of over 60% in size
Target sequence (P16066 whole entry, looked up): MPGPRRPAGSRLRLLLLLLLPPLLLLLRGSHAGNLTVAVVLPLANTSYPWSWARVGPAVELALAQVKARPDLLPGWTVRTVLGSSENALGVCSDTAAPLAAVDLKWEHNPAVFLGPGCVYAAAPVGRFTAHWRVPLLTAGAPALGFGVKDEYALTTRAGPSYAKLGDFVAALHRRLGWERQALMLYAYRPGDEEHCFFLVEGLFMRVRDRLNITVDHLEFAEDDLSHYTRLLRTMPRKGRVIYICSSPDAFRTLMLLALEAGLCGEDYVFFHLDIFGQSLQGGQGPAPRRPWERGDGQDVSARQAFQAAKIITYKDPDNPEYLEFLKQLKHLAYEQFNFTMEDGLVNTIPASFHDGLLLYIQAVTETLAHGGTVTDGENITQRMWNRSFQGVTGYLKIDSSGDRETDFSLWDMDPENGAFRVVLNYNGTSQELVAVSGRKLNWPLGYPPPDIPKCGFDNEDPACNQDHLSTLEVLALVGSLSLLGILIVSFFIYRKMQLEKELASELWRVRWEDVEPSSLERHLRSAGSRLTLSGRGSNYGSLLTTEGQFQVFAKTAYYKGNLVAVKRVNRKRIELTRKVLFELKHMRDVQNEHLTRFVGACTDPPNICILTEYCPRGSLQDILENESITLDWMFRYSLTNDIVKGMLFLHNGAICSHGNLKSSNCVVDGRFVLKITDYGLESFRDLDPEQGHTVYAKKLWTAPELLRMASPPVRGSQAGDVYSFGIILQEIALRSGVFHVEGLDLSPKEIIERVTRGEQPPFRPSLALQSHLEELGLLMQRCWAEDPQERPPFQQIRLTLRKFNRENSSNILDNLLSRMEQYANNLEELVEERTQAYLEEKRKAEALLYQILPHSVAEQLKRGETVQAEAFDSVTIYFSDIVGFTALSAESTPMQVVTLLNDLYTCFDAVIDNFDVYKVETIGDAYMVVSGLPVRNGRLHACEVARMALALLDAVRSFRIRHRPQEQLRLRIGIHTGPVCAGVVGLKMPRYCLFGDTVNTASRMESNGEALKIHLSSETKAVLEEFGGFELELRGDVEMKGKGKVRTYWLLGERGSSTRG
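Compound pre-incubated 30 min at room temperature on GloSensor-loaded HEK293 cells stably carrying hNpr1 and the pGS-40F cGMP biosensor. Stimulation uses hNppA at 0.1 nM final; luminescence is taken at baseline and 20 min post-agonist.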
Npr1 antag conf = confirmation of human Npr1 natriuretic peptide receptor antagonists; shares compounds with NPR1 antag; HEK293 hNpr1 cGMP GloSensor luminescence, ANP-stimulated; Potency, µM (doses to about 57.6 µM), most hits filed as inhibitors; 1,400 tested, 76% active; AID 1347044; calls by dose curve; further: nearly all actives have a fitted effect of over 70% in size
Npr2 selectivity = selectivity test of Npr1 antagonists against human Npr2 | shares compounds with NPR1 antag | HEK293 hNpr2 GloSensor cGMP luminescence, CNP-stimulated | Potency, µM (doses to about 57.6 µM), usual class: inhibitors | 1,400 tested, 67% active; calls by dose curve; further: nearly all actives have a fitted effect of over 70% in size
FLuc counter = counter-screen for Npr1 antagonists: firefly luciferase inhibitors; shares compounds with NPR1 antag; purified FLuc enzyme, luminescence, Km substrate; Potency, µM (highest dose often 57.6 µM), usual class: inhibitors; 1,400 tested, 0.7% active
GloSensor ctrl = reduces cGMP signal in GloSensor control cells; HEK293 GloSensor cGMP, SNP-stimulated, luminescence; Potency, µM (doses to about 57.6 µM), hits mostly inhibitors; shares compounds with NPR1 antag; 1,400 tested, 69% active; calls by dose curve; further: nearly all actives have a fitted effect of over 70% in size
Large screens that a line does not name were inactive (follow-up assays come after a bar, where shown). This is a sample that favours compounds with a hit; in the whole collection about 11% have one here. Unless noted, the call rests on the fitted dose curve; in most records, active means well fitted curve in the direction sought with a large enough effect; inconclusive means small, poorly fitted or top-dose-only effect, or another doubt; inactive means no such curve, though single readings can be large; an effect the other way counts as inactive or inconclusive.

O=C(Cc1ccccc1)N1CCCN(c2ccc3nnc(C4CC4)n3n2)CC1	none (no result: FLuc inh, NPR1 antag)
CCCCNC(=O)c1cccc(CN2C(=O)CC(c3ccccc3C)C(C(=O)OCC)=C2C)c1 (stereo not given)	HEK293 tox inconclusive, NIH3T3 tox inconclusive
COC(=O)[C@@H]1Cc2ncn(Cc3ccccc3)c2CN1S(=O)(=O)c1ccc(C)cc1	none
CC(C)C1=NOC2(CCN(C(=O)c3ccc4c(c3)OCO4)CC2)C1	none
COc1ccc(C2Cn3nnc(C(=O)N4CCN(C(=O)CCc5ccccc5)CC4)c3CO2)cc1 (stereo not given)	HEK293 tox inconclusive, NPR1 antag inconclusive | Npr1 antag conf 24.3µM | Npr2 selectivity inconclusive | FLuc counter inactive | GloSensor ctrl 21.7µM
Cc1ccc(NC(=O)C2CCN(c3cc(C(F)(F)F)ncn3)CC2)c(C)c1	HEK293 tox inconclusive, NPR1 antag inconclusive
COc1cccc(CNC(=O)[C@@H]2C[C@@H](O)CN2C2CCN(C(=O)COc3cccc(C)c3)CC2)c1	none
CCc1ccc(CNC(=O)c2cc3c(N4CCCC4)nc(C)cn3n2)cc1	HEK293 tox inconclusive, NIH3T3 tox inconclusive
O=C(Nc1ccc(Cl)cc1)c1cc2n(n1)CC(c1ccc3c(c1)OCO3)OC2 (stereo not given)	HEK293 tox inconclusive, NIH3T3 tox inconclusive, NPR1 antag 12.6µM | Npr1 antag conf 24.3µM | Npr2 selectivity 21.7µM | FLuc counter inactive | GloSensor ctrl 21.7µM
COc1ccc(NC(=O)c2cc3c(n2C)CCN(Cc2ccc(F)cc2)C3)cc1	HEK293 tox inconclusive, NIH3T3 tox inconclusive, FLuc inh inconclusive
Cc1ccc(F)cc1CN1CCOc2cc([S+](=O)([O-])N(C)C)ccc2C1	HEK293 tox 40µM, NIH3T3 tox inconclusive, NPR1 antag 35µM | Npr1 antag conf 40µM | Npr2 selectivity 40µM | FLuc counter inactive | GloSensor ctrl 35µM
CC1(CCCCc2ccccc2)COc2ccc(C(=O)NC3CC3)cc2N1 (stereo not given)	HEK293 tox inconclusive, NIH3T3 tox inconclusive, NPR1 antag 20µM | Npr1 antag conf 35.3µM | Npr2 selectivity 28µM | FLuc counter inactive | GloSensor ctrl 17.7µM
COc1ccc(CNC(=O)c2ccc3nnc(-c4ccc(Cl)cc4)n3c2)cc1	NIH3T3 tox inconclusive (no result: FLuc inh, NPR1 antag)
CN(Cc1ccccc1)Cc1ccc(-c2ccccc2)cc1	HEK293 tox inconclusive
O=[S+]1([O-])NC2(CCN(Cc3ccc(OC(F)(F)F)cc3)C2)CNc2ccccc21 (stereo not given)	HEK293 tox 50.1µM, NIH3T3 tox inconclusive, NPR1 antag inconclusive | Npr1 antag conf 9.68µM | Npr2 selectivity 12.2µM | FLuc counter inactive | GloSensor ctrl 10.9µM
O=C(c1ccc(Cl)s1)N1CCCC2(C1)Nc1cccnc1NC2=NC1CCCC1 (stereo not given)	HEK293 tox inconclusive, NIH3T3 tox inconclusive, NPR1 antag inconclusive
COc1ccc(NC(=O)Cc2c[nH]c3ncc(-c4ccccc4)cc23)cn1	HEK293 tox inconclusive, NPR1 antag inconclusive | Npr1 antag conf inconclusive | Npr2 selectivity inconclusive | FLuc counter inactive | GloSensor ctrl inactive
CC1=NS(=O)(=O)N(C)C=C1C(=O)OCc1nc(-c2cccs2)no1	NPR1 antag inconclusive | Npr1 antag conf 24µM | Npr2 selectivity inconclusive | FLuc counter inactive | GloSensor ctrl 22µM
O=C(Nc1cccnc1)c1cc(-c2ccccc2F)cc2c1OCCN2Cc1cccnc1	HEK293 tox inconclusive, NIH3T3 tox 40µM, NPR1 antag inconclusive | Npr1 antag conf inconclusive | Npr2 selectivity 31µM | FLuc counter inactive | GloSensor ctrl inactive
N#Cc1ccc(C(=O)N2CCN(c3cc(-c4ccc(Cl)cc4)[nH]n3)CC2)cc1	HEK293 tox inconclusive, NIH3T3 tox inconclusive, NPR1 antag 6.3µM | Npr1 antag conf 9.7µM | Npr2 selectivity 11µM | FLuc counter inactive | GloSensor ctrl 6.9µM
COc1cc(Cl)ccc1C(=O)N1CCC(Cc2nc(-c3ccc(F)cc3)no2)CC1	HEK293 tox inconclusive, NIH3T3 tox 11µM, NPR1 antag 5.6µM | Npr1 antag conf 4.8µM | Npr2 selectivity 6.1µM | FLuc counter inactive | GloSensor ctrl 6.9µM
COc1cccc([S+](=O)([O-])N2CCC3(CC2)C(=O)Nc2ccccc23)c1	HEK293 tox inconclusive, NIH3T3 tox inconclusive, NPR1 antag 12.6µM | Npr1 antag conf 19.8µM | Npr2 selectivity 19.8µM | FLuc counter inactive | GloSensor ctrl 15.7µM
CC(=O)N1CCCN(c2ncnc3c2CN(c2cccc(C)c2)C(=O)CN3C)CC1	none (no result: FLuc inh, NPR1 antag)
COc1ccc(-c2[nH]nc3ncc(C(=O)NCC(C)C)nc23)c(C)c1	HEK293 tox inconclusive, NIH3T3 tox inconclusive
COc1ccc(-c2cc(N3CCCN(C(=O)c4ccccc4)CC3)n[nH]2)cc1	HEK293 tox inconclusive
CC(C)CNC(=O)c1ccc2c(c1)C1(CCCN(CC3CC3)C1)CN2C (stereo not given)	HEK293 tox inconclusive
COc1ccc(C(=O)N2CCC3(CC2)N=C(c2cccc(Br)c2)NO3)c(OC)c1	HEK293 tox inconclusive, NIH3T3 tox inconclusive, NPR1 antag 11.2µM | Npr1 antag conf 24.3µM | Npr2 selectivity 24.3µM | FLuc counter inactive | GloSensor ctrl 21.7µM
CO[C@H]1CN(C(C)C)[C@H]1C1CCN(C(=O)c2cc(C)nn2C)CC1	none (no result: FLuc inh, NPR1 antag)
O=C(CCc1ccccc1)N1CCCC1c1nncn1C1CCCC1 (stereo not given)	none (no result: FLuc inh, NPR1 antag)
COCCn1c(=O)c(C(=O)NCCc2ccccc2)nc2cccnc21	none (no result: FLuc inh, NPR1 antag)
Cn1cc(-c2cccc(O)c2)c2nc(COc3ccc(Cl)cc3)cn2c1=O	HEK293 tox 31.6µM, NIH3T3 tox inconclusive, NPR1 antag 35.5µM | Npr1 antag conf 39.6µM | Npr2 selectivity inconclusive | FLuc counter inactive | GloSensor ctrl 35.3µM
COc1cccc(CC(=O)N2CCN(C(=O)c3nnn4c3COC(c3ccc(Cl)cc3)C4)CC2)c1 (stereo not given)	NPR1 antag 11.2µM | Npr1 antag conf 24.3µM | Npr2 selectivity 24.3µM | FLuc counter inactive | GloSensor ctrl 21.7µM

Screens (PubChem BioAssay)
